PubChem BioAssay AID1159580 (chemical genetic matrix, 2015)
Screen size: about 5,500 compounds; about 2,000 (36%) were called active. Another 18% or so got no clear call; they are omitted. Cut-off read from the data, not from the text of the source: active = normalized growth mostly below about 0.91 (no sharp cut-off); inconclusive = no clear call, values can overlap the other calls; inactive = mostly above about 0.92. The list shows a part of the results.

Assay: chemical genetic growth profiling, strain panel (AID 1159580);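 note: tested at 20 µM; growth read once vehicle control cultures reached saturation at 30 °C; 1 = growth at the plate median or of vehicle wells; lower values mean less growth of the strain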
Details: S. cerevisiae deletion strains, growth OD

Measured: normalized growth

CCCN(CCc1ccccc1)C1CCc2c(O)cccc2C1 (centres undefined)
inactive: locus YAL013W, strain DEP1, stronger effect = lower value 0.992 | locus YAL040C, strain CLN3, stronger effect = lower value 1.02 | locus YCL061C, strain MRC1 (second series), stronger effect = lower value 1 | locus YDR363W, strain ESC2, stronger effect = lower value 1.02 | locus YER002W, strain NOP16, stronger effect = lower value 1 | locus YGR229C, strain SMI1, stronger effect = lower value 0.988 | locus YJR075W, strain HOC1, stronger effect = lower value 1 | locus YMR263W, strain SAP30, stronger effect = lower value 1 | locus YMR307W, strain GAS1, stronger effect = lower value 0.997 | locus YNL153C, strain GIM3, stronger effect = lower value 0.957 | locus YNL175C, strain NOP13, stronger effect = lower value 1 | locus YNL224C, strain SQS1, stronger effect = lower value 1.01 | locus YOR083W, strain WHI5 (second series), stronger effect = lower value 1.02 | locus YPL055C, strain LGE1, stronger effect = lower value 0.973
